IDH1 R132H inh: blocks human mutant IDH1 R132H enzyme | O75874 | IDH1-R132H enzyme, NADPH consumption, diaphorase/resazurin fluorescence | Potency, µM (top dose mostly 76.6 µM), without a hit: top-dose activity change, negative = inhibition, usual class: inhibitors | 390,000 compounds, 0.093% hits; note: potency is the fitted concentration of half-maximal effect; % is set by controls: 0 for no effect and ±100 for the full control effect; nearly all actives have a fitted effect of over 65% in size
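IDH1-R132H (0.5 ug/mL) preincubated 30 min with compound, then NADPH (0.016 mM) and alpha-KG (2 mM) added; 80 min at RT, pH 7.5. Remaining NADPH coupled via diaphorase/resazurin to fluorescence (540/590 nm); concentration-response curves normalized to no-enzyme control.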
Eya2 inh: Eya2 (human) phosphatase inhibition; O00167; recombinant Eya2, OMFP fluorescence dephosphorylation (OMFP is methylfluorescein phosphate); Potency, µM (highest dose often 76.9 µM), inactives show at the highest dose activity, negative = inhibition, hits mostly inhibitors; 330,000 compounds, 0.006% hits; AID 488837; note: potency is the fitted concentration of half-maximal effect; % is set by controls: 0 for no effect and ±100 for the full control effect
Target sequence (O00167 whole entry, looked up): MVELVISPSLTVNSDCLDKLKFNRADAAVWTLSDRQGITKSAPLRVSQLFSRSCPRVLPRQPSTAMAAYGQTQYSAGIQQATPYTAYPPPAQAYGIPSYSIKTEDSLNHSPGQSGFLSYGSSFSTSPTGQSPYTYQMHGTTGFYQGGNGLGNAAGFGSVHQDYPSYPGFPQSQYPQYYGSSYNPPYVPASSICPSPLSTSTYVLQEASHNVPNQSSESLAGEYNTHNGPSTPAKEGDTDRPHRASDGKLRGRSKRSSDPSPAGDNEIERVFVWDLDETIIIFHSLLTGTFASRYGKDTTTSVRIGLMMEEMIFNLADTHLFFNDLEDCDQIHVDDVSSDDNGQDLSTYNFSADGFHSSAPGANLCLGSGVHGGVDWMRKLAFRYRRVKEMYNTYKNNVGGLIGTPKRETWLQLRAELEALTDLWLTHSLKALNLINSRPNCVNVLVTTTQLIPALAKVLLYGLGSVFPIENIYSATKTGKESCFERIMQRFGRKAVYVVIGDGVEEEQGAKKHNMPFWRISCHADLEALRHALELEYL
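Eya2 (0.2 uM) preincubated 10 min at ambient with compound, then OMFP substrate added at 50 uM; 10 min reaction in 50 mM HEPES pH 7.5, 50 mM NaCl, 5 uM MgCl2, 0.05% BSA, 1 mM DTT. Fluorescence read at Ex 485/Em 525 nm.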
TrxR1 substrate: substrates of rat thioredoxin reductase 1 | O89049 | purified TrxR1 substrate turnover, NADPH consumption readout | Potency, µM (highest dose often 114 µM), for inactives: top-dose activity change, negative = substrate turnover | 390,000 compounds, 0.01% hits; note: potency is the fitted concentration of half-maximal effect; % is set by controls: 0 for no effect and ±100 for the full control effect; nearly all actives have a fitted effect of over 50% in size
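Rat TrxR1, dispensed at 90 nM, was prereduced with 400 uM NADPH (final) for 5 min at ~22 deg C, then incubated with compound 15 min before 400 uM selenite. A first-read NADPH fluorescence drop versus no-compound background flagged substrates.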
TrxR1 inh-1: inhibitors of rat thioredoxin reductase 1 | O89049 | recombinant rTrxR1, NADPH fluorescence consumption, selenite substrate | Potency, µM (doses to about 114 µM), inactives show at the highest dose activity change, negative = inhibition, usual class: inhibitors | 390,000 compounds, 1% hits | AID 588453; note: potency is the fitted concentration of half-maximal effect; % is set by controls: 0 for no effect and ±100 for the full control effect; nearly all actives have a fitted effect of over 65% in size
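Rat TrxR1 (90 nM in the dispensed reagent) was pre-reduced with 400 uM NADPH for 5 min at room temperature, then incubated with compound for 15 min. After 400 uM selenite was added, NADPH fluorescence (Ex 340/Em 450 nm) was followed for 8 min.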
FBPA coupling cs: coupling enzyme interference in Giardia aldolase counter-screen; coupling enzyme system counterscreen, AmpLite Red fluorescence; activity change, negative = inhibition, % at 58.2 µM, hits read low; 290,000 compounds, 0.67% hits; in the data active = activity change below about -30%; note: % is set by controls: 0 for no effect and ±100 for the full control effect
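Fluorescence at 525 nm excitation and 598 nm emission measured inhibition of the coupled detection system without aldolase. Compounds (at 57.5 uM final) were preincubated 10 min at room temperature with coupling enzyme reagent before a 20 min substrate/AmpLite Red step.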
Casp1 catalase: inhibits human caspase-1 in catalase buffer, redox counter-screen | shares compounds with FBPA coupling cs | caspase-1 Ac-WEHD-AFC fluorescence rate, catalase buffer | Potency, µM (highest dose often 57.5 µM), for the others: at the top dose activity change, negative = inhibition, actives largely listed as inhibitors | 30 tested, under 10 active | AID 888; active = well fitted inhibition curve with a large enough effect in the main read-out, with a control signal flat; inconclusive = small, poorly fitted or top-dose-only effect, or a change in a side signal; inactive = no such curve, though single readings can be large or run the other way
Target sequence (P29466 120-297 limits assumed): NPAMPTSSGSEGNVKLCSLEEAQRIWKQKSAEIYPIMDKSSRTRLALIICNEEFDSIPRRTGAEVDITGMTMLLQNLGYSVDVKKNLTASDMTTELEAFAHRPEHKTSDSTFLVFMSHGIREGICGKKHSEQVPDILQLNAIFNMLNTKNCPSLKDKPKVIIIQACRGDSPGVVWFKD
Target sequence (P29466 317-404 limits assumed): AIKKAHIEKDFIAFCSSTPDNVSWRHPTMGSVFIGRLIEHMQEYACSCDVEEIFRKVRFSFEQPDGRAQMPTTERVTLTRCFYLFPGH
Casp1 confirm: blocks human caspase-1 activity in concentration-response | Potency, µM (highest dose often 57.5 µM), for the others: top-dose activity change, negative = inhibition, hits mostly inhibitors | 60 compounds, 20% hits | shares compounds with FBPA coupling cs | purified caspase-1, fluorogenic substrate cleavage; active = well fitted inhibition curve with a large enough effect in the main read-out, with a control signal flat; inconclusive = small, poorly fitted or top-dose-only effect, or a change in a side signal; inactive = no such curve, though single readings can be large or run the other way
CASP7 inh CRC: blocks human caspase-7 activity in concentration-response | shares compounds with FBPA coupling cs | recombinant caspase-7, fluorogenic substrate cleavage | Potency, µM (series often up to 57.5 µM), without a hit: top-dose activity change, negative = inhibition, usual class: inhibitors | 60 tested, under 10 active | AID 897; active = well fitted inhibition curve with a large enough effect in the main read-out, with a control signal flat, not every such curve was filed as active; inconclusive = small, poorly fitted or top-dose-only effect, or a change in a side signal; inactive = no such curve, though single readings can be large or run the other way
Casp7 cysteine: caspase-7 inhibition with cysteine present; shares compounds with FBPA coupling cs; caspase-7 enzyme with cysteine, fluorogenic substrate, redox counterscreen; Potency, µM (titrated, usually from 57.5 µM), for inactives: at the highest dose activity change, negative = inhibition, most hits filed as inhibitors; 60 tested, under 10 active; AID 908; active = well fitted inhibition curve with a large enough effect in the main read-out, with a control signal flat; inconclusive = small, poorly fitted or top-dose-only effect, or a change in a side signal; inactive = no such curve, though single readings can be large or run the other way
CASP7 redox cat: counter-screen for redox active caspase-7 inhibitors: catalase buffer; shares compounds with FBPA coupling cs; Caspase-7 Ac-DEVD-AFC fluorescence rate, catalase buffer; Potency, µM (series often up to 57.5 µM), for the others: at the highest dose activity, negative = inhibition, hits mostly inhibitors; 30 tested, under 10 active; AID 909; active = well fitted inhibition curve with a large enough effect in the main read-out, with a control signal flat; inconclusive = small, poorly fitted or top-dose-only effect, or a change in a side signal; inactive = no such curve, though single readings can be large or run the other way
Casp1 cysteine: caspase-1 inhibition with cysteine present | shares compounds with FBPA coupling cs | recombinant caspase-1, fluorogenic substrate, cysteine buffer | Potency, µM (doses to about 57.5 µM), inactives show top-dose activity change, negative = inhibition, usual class: inhibitors | 60 tested, under 10 active | AID 929; active = well fitted inhibition curve with a large enough effect in the main read-out, with a control signal flat; inconclusive = small, poorly fitted or top-dose-only effect, or a change in a side signal; inactive = no such curve, though single readings can be large or run the other way
GR inh: counter-screen for TrxR1 inhibitors: human glutathione reductase inhibition | 55 tested, under 10 active | purified GR, DTNB reduction absorbance 405 nm kinetic | activity change, negative = inhibition, % at 57.1 µM | shares compounds with TrxR1 inh-1
TrxR1 inh-2: validation of rat thioredoxin reductase 1 inhibitors; AID 652023; recombinant TrxR1, NADPH fluorescence consumption, selenite substrate; 55 compounds, 50% hits; Potency, µM, usual class: inhibitors; shares compounds with TrxR1 inh-1
TrxR1 insulin MOA: TrxR1 inhibition in insulin mechanism assay; shares compounds with TrxR1 inh-1; TrxR1 Trx-coupled insulin reduction, NADPH absorbance 340 nm; Potency, µM; 55 compounds, 20% hits;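 active = compounds with a measured potency under 100 micromolar; inconclusive = filed, but no rule given; inactive = potency at or above that, or unmeasurable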
TrxR1 inh-3: rat thioredoxin reductase 1 inhibition, DTNB assay; shares compounds with TrxR1 inh-1; purified TrxR1, DTNB reduction, A412; Potency, µM; 55 compounds, 90% hits;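 active = a half-inhibiting concentration could be measured and was below 100 µM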
An asterisk follows results filed as active; i = inactive; ? = inconclusive; nt = no result given; ! = a repeat was not active; [ ] = another dose, or the depositor's remark. Most compounds without a hit are left out; they make up all but 1.5% or so of the library. Unless noted, calls come from the whole dose curve; as a rule, active = well fitted curve in the direction sought with a large enough effect; inconclusive = small, poorly fitted or top-dose-only effect, or another doubt; inactive = no such curve, though single readings can be large; an effect the other way counts as inactive or inconclusive.

SMILES	IDH1 R132H inh	Eya2 inh	TrxR1 substrate	TrxR1 inh-1	FBPA coupling cs	Casp1 confirm	CASP7 inh CRC	Casp7 cysteine	Casp1 cysteine	others
Cc1ccc2nc(-c3ccc(C)c(NC(=O)COc4ccccc4Cl)c3)oc2c1	nt	nt	1%	10%	nt	nt	nt	nt	nt
O=C1/C(=C/c2ccc(O)cc2)COc2ccccc21	3%	-4%	-4%	-33%	3	nt	nt	nt	nt
C=C1C2CC[C@]3(CCC4[C@@]5(C)CCC[C@@]4(CN(CCO)C5)[C@@H]3C2)[C@@H]1O (some centres undefined)	nt	nt	nt	nt	0	nt	nt	nt	nt
Cc1ccc(CNC(=O)c2cn(C)c(=O)c3c2c2ccccc2n3C)o1	0%	3%	10%	16µM*	-4	nt	nt	nt	nt	GR inh=-15;TrxR1 inh-2=?;TrxR1 insulin MOA=i;TrxR1 inh-3=1.5µM*
C#CCOCCOCCOCCNc1nc(N2CCN(C(=O)[C@H](Cc3cc4ccccc4[nH]3)n3cc([C@@H](N)C(C)CC)nn3)CC2)nc(N2CCN(C(=O)[C@H](CCCCN)n3cc([C@@H](N)CO)nn3)CC2)n1 (some centres undefined)	nt	-5%	nt	nt	2	nt	nt	nt	nt
CN1CCN(c2nc3c(=O)[nH]c(N)nc3n2C2OC(CO)C(O)C2O)CC1 (centres undefined)	nt	nt	6%	16%	nt	nt	nt	nt	nt
O=C(CNC(=O)C1CCCCC1)OCC(=O)c1ccc2c(c1)CCC2	nt	nt	5%	1%	nt	nt	nt	nt	nt
C[C@H]1O[C@@H](n2cnc3c(N)ncnc32)C[C@@H]1OP(=O)(O)OP(=O)(O)OP(=O)(O)O	nt	nt	nt	nt	5	nt	nt	nt	nt
Cc1csc(Sc2ccc(C(=O)OCC(=O)Nc3ccc(OC(F)(F)F)cc3)cc2[N+](=O)[O-])n1	1%	2%	2%	-3%	0	nt	nt	nt	nt
COc1cc(/C=C2/C(=O)NN(c3cccc(F)c3)C2=O)ccc1OC(=O)c1ccco1	-4%	3%	-9%	28µM*	1	nt	nt	nt	nt	GR inh=0;TrxR1 inh-2=?;TrxR1 insulin MOA=i;TrxR1 inh-3=6.8µM*
Cc1ccc(Nc2c(-c3ccc(C)o3)nc3cnccn23)cc1	0%	2%	13%[57.1 µM]	4µM*	1	nt	nt	nt	nt	GR inh=-12;TrxR1 inh-2=?;TrxR1 insulin MOA=i;TrxR1 inh-3=2µM*
Nc1ccc(O)c(C(=O)O)c1	nt	nt	nt	nt	-46*	-18%	-35%	-36%	-2%
COc1cc(C(c2nnnn2C(C)(C)C)N2CCN(c3nc4ccccc4s3)CC2)ccc1O (centres undefined)	1%	6%	10%[57.1 µM]	13µM*	0	nt	nt	nt	nt	GR inh=-3;TrxR1 inh-2=?;TrxR1 insulin MOA=i;TrxR1 inh-3=0.16µM*
CC(C)C[C@H](NC(=O)CNC(=O)[C@H](C)NC(=O)[C@H](CC(C)C)NC(=O)[C@H](CCCNC(=N)N)NC(=O)[C@H](Cc1cnc[nH]1)NC(=O)[C@@H](NC(=O)[C@@H](N)C(C)C)[C@@H](C)O)C(=O)N[C@@H](CC(C)C)C(=O)N[C@@H](CO)C(=O)N[C@@H](CCCNC(=N)N)C(=O)N[C@@H](CO)C(=O)NCC(=O)NCC(=O)N[C@H](C(=O)N[C@H](C(=O)N[C@@H](CCCCN)C(=O)N[C@@H](CC(N)=O)C(=O)N[C@@H](CC(N)=O)C(=O)N[C@@H](Cc1ccccc1)C(=O)N[C@H](C(=O)N1CCC[C@H]1C(=O)N[C@H](C(=O)N[C@@H](CC(N)=O)C(=O)N[C@H](C(=O)NCC(=O)N[C@@H](CO)C(=O)N[C@@H](CCCCN)C(=O)N[C@@H](C)C(=O)N[C@@H](Cc1ccccc1)C(N)=O)C(C)C)[C@@H](C)O)C(C)C)C(C)C)C(C)C	nt	nt	nt	nt	3	nt	nt	nt	nt
CCCCCCCN1C(Nc2ccccc2)=NC[C@@H]1Cc1ccccc1	19%	6%	1%	11%	0	nt	nt	nt	nt
Nc1ccc(N)c(Cl)c1	nt	nt	nt	nt	nt	-4%	1%	-3%	4%
CC(=O)n1nc(-c2ccco2)nc1SCc1ccccc1	-2%	4%	7%[57.1 µM]	?	1	-3%	2%	-1%	8%
O=C(NC1CCCC1)O[C@@H]1C(=O)c2cc(Br)ccc2O[C@H]1c1ccc2c(c1)OCO2	nt	nt	nt	nt	1	nt	nt	nt	nt
COc1ccc(C2NN=C(c3c[nH]c4ccccc34)C2O)cc1 (centres undefined)	6%	7%	4%[57.1 µM]	15%[2.29 µM]	-4	nt	nt	nt	nt
O=C(O)c1cc(O)c2c(c1)C(=O)c1cccc(O)c1C2=O	18%	24%	-3%	-16%	-8	?	-1%	1%	?	Casp1 catalase=?;CASP7 redox cat=-16%
COc1ccc([N+](=O)[O-])c(S(=O)(=O)c2ccc(Cl)cc2)n1	2%	-28%	-8%	0.5µM*	-1	nt	nt	nt	nt	GR inh=-20;TrxR1 inh-2=0.13*;TrxR1 insulin MOA=26µM*;TrxR1 inh-3=0.041µM*
Clc1ccc(Sc2oc(/C=N/n3cnnc3)cc2Br)cc1	4%	7%	-10%	-17%	0	nt	nt	nt	nt
CC(C)(C)c1cc(CN2CCN(CCO)CC2)cc(C(C)(C)C)c1O	0%	-6%	5%[57.1 µM]	7.9µM*	-11	nt	nt	nt	nt	GR inh=0;TrxR1 inh-2=?;TrxR1 insulin MOA=i;TrxR1 inh-3=1.3µM*
COc1ccc(NC(=O)CSc2nnc3c(n2)[nH]c2ccc(S(=O)(=O)N(C)C)cc23)c(OC)c1	nt	nt	3%	15%	nt	nt	nt	nt	nt
COc1ccc(C2CC(=O)N3CN(c4ccc(C)c(Cl)c4)CSC3=C2C#N)cc1OC (centres undefined)	9%	-3%	-1%[57.1 µM]	?	-38*	-8%	-4%	-6%	3%	Casp1 catalase=-2%;CASP7 redox cat=-5%
CC(=O)[C@@H]1[C@@H]2C(=O)N(c3ccc(F)c(Cl)c3)C(=O)[C@@H]2C2c3ccccc3C=CN21 (some centres undefined)	nt	-16%	nt	nt	-2	-76%	-34%	-3%	?	Casp1 catalase=?;CASP7 redox cat=-25%
Cc1cccc(Cn2c(C(=O)OC(C)C)cc3c2ccn3C)c1	10%	-8%	2%[11.4 µM]	?	-32*	nt	nt	nt	nt
C/C=C/C1=CC2=CC(=O)C(C)(OC(=O)c3c(C)cc(O)cc3O)C(=O)C2=CO1 (centres undefined)	nt	nt	nt	nt	0	nt	nt	nt	nt
O=C(NC1=C(Nc2ccc(Cl)cc2)C(=O)c2ccccc2C1=O)c1ccccc1	8%	-1%	-6%	?	-30*	nt	nt	nt	nt

Source: PubChem BioAssay
